This is a sample that favours compounds with a hit; in the whole collection about 3.6% have one here.
BoNT A protease: blocks Botulinum neurotoxin A light chain protease. multiplex microsphere protease substrate cleavage, flow cytometry. inhibition, % at 10 µM. 360,000 tested, 0.17% active. AID 588499
BoNT-F LC inh: inhibitors of Botulinum neurotoxin F light chain protease; 360,000 tested, 0.22% active; Multiplex microsphere protease cleavage assay, flow cytometry; AID 588497; inhibition, % at 10 µM; in the data active = inhibition above about 35%, passing the limit was not always enough; inconclusive = no clear call, values can overlap the other calls
Anthrax LF prot: anthrax lethal factor protease inhibition | P15917 | multiplex microsphere protease cleavage assay, LF | inhibition, % at 10 µM | 360,000 tested, 0.12% active
Target sequence (P15917 whole entry, looked up): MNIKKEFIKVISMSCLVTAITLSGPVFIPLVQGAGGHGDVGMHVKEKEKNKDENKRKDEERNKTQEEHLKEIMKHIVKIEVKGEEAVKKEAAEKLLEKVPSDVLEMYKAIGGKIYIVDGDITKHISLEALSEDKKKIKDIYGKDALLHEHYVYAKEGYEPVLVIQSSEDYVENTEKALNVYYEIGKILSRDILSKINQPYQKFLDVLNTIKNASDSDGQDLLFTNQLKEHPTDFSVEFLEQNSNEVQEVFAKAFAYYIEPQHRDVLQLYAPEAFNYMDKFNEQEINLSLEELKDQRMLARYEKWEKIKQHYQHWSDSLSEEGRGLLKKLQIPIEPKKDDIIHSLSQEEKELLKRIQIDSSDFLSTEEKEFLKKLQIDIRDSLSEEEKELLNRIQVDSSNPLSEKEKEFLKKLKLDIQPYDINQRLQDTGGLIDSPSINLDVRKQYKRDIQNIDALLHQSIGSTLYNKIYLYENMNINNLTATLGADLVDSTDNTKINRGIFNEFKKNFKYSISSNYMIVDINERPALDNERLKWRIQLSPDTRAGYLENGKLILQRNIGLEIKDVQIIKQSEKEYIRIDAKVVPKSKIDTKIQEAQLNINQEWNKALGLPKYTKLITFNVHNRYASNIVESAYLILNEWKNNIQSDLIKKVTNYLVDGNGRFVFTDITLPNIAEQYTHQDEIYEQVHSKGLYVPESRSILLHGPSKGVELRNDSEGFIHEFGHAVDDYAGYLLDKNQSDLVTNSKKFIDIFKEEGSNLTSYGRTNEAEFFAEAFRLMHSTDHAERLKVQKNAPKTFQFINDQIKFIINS
MazEF act: increases E. coli MazEF RNase cleavage of RNA; FAM/BHQ RNA-DNA oligo cleavage fluorescence, 5 h; 350,000 tested, 0.32% active; activation, % at 20 µM; P0AE70; AID 504720; in the data active = activation above about 50%
Autofluor counter: flagged as autofluorescent in microsphere protease counterscreen; fluorescence intensity (concentration not given with the values); 360,000 tested, 3.1% active; compound autofluorescence counterscreen, microsphere flow cytometry; active compounds read high; AID 624483; in the data active = fluorescence intensity above about 16000; inconclusive = no clear call, values can overlap the other calls
Large screens that a line does not name were inactive. Cut-off read from the data, not from the text of the source, unless noted: active = inhibition above about 30%; inconclusive = no clear call, values can overlap the other calls; inactive = below that.

O=C(NCc1ccc(Cl)cc1)c1cc(-c2ccco2)on1	none
COc1cc(NS(=O)(=O)c2ccc(NC(=O)/C=C/C(=O)O)cc2)nc(OC)n1	BoNT-F LC inh inconclusive
Cc1c(NC(=O)c2ccccc2N)cccc1C(=O)O	Autofluor counter 20340
CCOc1ccc(C2C(C(N)=O)=C(C)Nc3ncnn32)cc1OC (stereo not given)	none
CCOc1ccc(OCC(=O)OCC(=O)N2CCN(S(=O)(=O)c3ccc(C)cc3C)CC2)cc1	none
CCOC(=O)c1sc(=S)n(-c2ccccc2OC)c1N	none
CN(C)S(=O)(=O)c1ccc2nc(NC(=O)c3cccs3)sc2c1	Autofluor counter 21214
CCCCn1c(NCc2cccs2)nc2ccccc21	none
O=C(O)c1ccccc1	none
O=C(CSc1nnc(NC(=O)c2c(F)cccc2F)s1)Nc1ccc(F)cc1	MazEF act 179
CN(C(=S)Nc1ccccc1F)C1(c2ccccc2Cl)CCCCC1=O (stereo not given)	Autofluor counter 20195
N#CCSc1nc2cc(C(=O)N3CCC(C(N)=O)CC3)ccc2c2nc3ccccc3n12	Autofluor counter 20618
Cc1onc(-c2ccccc2)c1C(=O)OCC(=O)Nc1ccccc1Cl	none
COc1ccc(-c2noc(C3CCCN(C(=O)c4ccccc4OC)C3)n2)cc1OC (stereo not given)	BoNT A protease inconclusive, Autofluor counter 16635
Cc1nc(Cl)c2c(n1)N(CC(N)=O)C(=O)CO2	none
Cc1ccc(S(=O)(=O)C2(C(=O)N3CCCCCC3)CC2)cc1	BoNT A protease inconclusive, Autofluor counter 16721
CC1CCCN(C(=O)Cn2c(-c3nonc3N)nc3ccccc32)C1 (stereo not given)	Autofluor counter 18146
CCCNC(=O)Cn1c(=O)/c(=C\c2ccc(-c3cccc([N+](=O)[O-])c3)o2)s/c1=C\C(=O)C(C)(C)C	BoNT A protease 32.6, MazEF act 175.0
Cc1ccc(S(=O)(=O)N(C)c2ccc(C(=O)N3CCN(Cc4ccc5c(c4)OCO5)CC3)cc2)cc1	none
O=C(Cn1nnc(-c2ccccc2)n1)NCc1ccco1	none
O=c1cc(-c2ccccc2)oc2cc(O)ccc12	none
COc1ccc(NC(=O)CNC(=O)c2nn(-c3ccc(OC)c(Cl)c3)c(=O)c3ccccc23)c(OC)c1	none
CC(=O)c1ccc(N2CCN(C(=O)c3cc4c(C)nc5ccccc5c4o3)CC2)cc1	MazEF act 56
O=C(Cn1nnc(-c2ccc(CN3CCOCC3)cc2)n1)N1CCCc2ccccc21	Autofluor counter 22876
CCOC(=O)c1c(C)[nH]c(C)c1C(=O)COC(=O)[C@@H](NC(=O)c1ccccc1OCC)C(C)C	Autofluor counter 23944
COc1ccc(C(=O)Nc2nc(C)cc(C)n2)cc1	none
CCc1cccc2c(C(=O)CSc3nnc(-c4ccoc4C)n3C)c[nH]c12	Autofluor counter 22498
CCSc1ccccc1C(=O)NCc1ccco1	Autofluor counter 24013
CN(C)CCCNS(=O)(=O)c1ccc(N2CCN(Cc3ccc4c(c3)OCO4)CC2)c([N+](=O)[O-])c1	none
Cc1cccc(/C=N\Nc2cn[nH]c(=O)c2Cl)c1	Autofluor counter 17627
Cc1[nH]c2ccccc2c1C(=O)CSC(=S)N1CCCCC1	none
CCOC(=O)c1c(C)[nH]c(C)c1C(=O)CSc1ncccn1	Autofluor counter 21577
Cc1cc(NCCC(C)C)n2nc(C)c(-c3ccccc3)c2n1	Autofluor counter 24144
O=C(CSc1nc2cc(Cl)c(Cl)cc2[nH]1)c1ccc2c(c1)OCO2	MazEF act 50.7
O=C(Nc1cccc(Br)c1)c1ccc2nc(N3C(=O)CCC3=O)sc2c1	none
CN1CCS/C1=C/C=C1/SC(=S)N(Cc2ccccc2)C1=O	none
Cc1cc(C)c(S(=O)(=O)N2CCN(c3ccc([N+](=O)[O-])c(NCC4CCCO4)c3)CC2)c(C)c1 (stereo not given)	none
CCCN(S(=O)(=O)c1ccccc1F)S(=O)(=O)c1ccccc1Br	none
O=S1(=O)N[C@@H](Cc2ccccc2)COc2cc(Br)ccc21	none
COc1ccc2nc3ccccc3nc2c1NC(=O)c1ccc(Cl)cc1Cl	MazEF act active
CCOc1ccc(S(=O)(=O)N2CCN(C(=O)c3cc(C4CC4)nn3-c3ccccc3)CC2)cc1	none
CSc1ncnc2c1ncn2CCCN(C)CCc1ccccn1	none
COc1ccc(-c2cn3ccccc3n2)cc1OC	Autofluor counter 20804
O=S(=O)(Cc1ccccc1)N1CCc2ccccc2C1	BoNT A protease inconclusive, Autofluor counter 26161
COc1cc(CNC(=O)Nc2nnc([C@@H]3C[C@H](O)[C@@H](CO)O3)s2)cc(OC)c1OC	none (no result: MazEF act)
O=C(Nc1ccc2ccccc2c1)c1cn(-c2ccccc2)nc1-c1cccs1	Autofluor counter 16591
CC1(C)CN(c2ccccc2)N(Cc2ccc(F)cc2)C1=O	Autofluor counter 18014
O=C(CSc1nc2ccccc2c(=O)n1NC(=O)c1ccccc1)c1ccc(Cl)cc1	BoNT A protease inconclusive, Autofluor counter 19026
CCN1C(=O)CC(c2ccco2)Sc2ccccc21 (stereo not given)	Autofluor counter 17133
CCn1c(CNC(=O)c2cccs2)nnc1SCC(=O)Nc1ccc(Cl)cc1	Autofluor counter 17189
CCC(C)(C)C1CCC2(CC1)NC(=O)N(CC(=O)N(C)CC(=O)Nc1ccccc1C(F)(F)F)C2=O (stereo not given)	none
CN(C)CCCNC1=CC(=O)OC12CCCCC2	none
Cc1cc(Cl)c(S(=O)(=O)Nc2ccc3c(c2)OCO3)cc1OCC(=O)NC1CCCCC1	Autofluor counter 25458
COc1ccc(NC(=S)NCCc2ccccc2OC)c(OC)c1	Autofluor counter 16398
O=C(O)c1ccc(N2C(=O)CC(N3CCN(c4ccc(Cl)cc4)CC3)C2=O)cc1 (stereo not given)	BoNT-F LC inh inconclusive
Cc1nnc2c3ccccc3c(-c3ccccc3)nn12	none
O=S(=O)(Nc1ccc(Cc2ccncc2)cc1)c1ccc(Cl)c(Cl)c1	Autofluor counter 16421
Cc1ccc(Cn2c(CN(C)Cc3ccccc3)nc3c2c(=O)n(C)c(=O)n3C)cc1	none
Cn1c2ccc(F)cc2c2nc3ccccc3nc21	BoNT-F LC inh inconclusive, MazEF act 111
CC(=O)Nc1ccc(-c2nnc(SCC(=O)n3c4c(c5ccccc53)CCCC4)n2C)cc1	none
COc1cc(CN2CCc3c([nH]c4ccccc34)C2)cc(OC)c1	Autofluor counter 18016
CCOc1ccc(NC(=O)NC2CCCCCCC2)cc1	none
COc1ccccc1NC(=O)CSc1nc(N)cc(N)n1	Autofluor counter 21327
CCOc1ccccc1-n1c(SCC(=O)NC)nnc1-c1ccco1	Autofluor counter 17639
Cn1c2c(c(=O)n(C)c1=O)CN(CCCN1CCOCC1)CN2	Autofluor counter 16352
c1ccc(-n2nnnc2SCc2cn3cccnc3n2)cc1	Autofluor counter 23611
O=C(COc1ccccc1)Nc1cccc(-c2nc3ccccc3[nH]2)c1	none
Cc1cc(C)c(S(=O)(=O)c2c(C)cccc2C)c(OCC(C)C)n1	Autofluor counter 23555

Screening data: PubChem, several laboratories
